# An excerpt weighted towards active compounds, which were near 1.3% of everything screened.
# MazEF act: activators of E. coli MazEF toxin-antitoxin RNase; activation, % at 20 µM; 0.32% of 350,000 active; P0AE70; FAM/BHQ RNA-DNA oligo cleavage fluorescence, 5 h; AID 504720; in the data active means activation above about 50%
# Mtb hypoxia inh: inhibitors of hypoxia-regulated fluorescent reporter in Mycobacterium tuberculosis | AID 1159583 | M. tuberculosis hypoxia-regulated fluorescent reporter, fluorescence | fluorescence inhibition, % (concentration not given with the values) | 0.1% of 300,000 active; in the data active means fluorescence inhibition mostly above about 23%, no sharp cut-off; inactive means mostly below about 17%
# TcdB inh: inhibitors of Clostridioides difficile toxin B glycohydrolase | P18177 | TcdB glycohydrolase enzymatic assay, plate reader | inhibition, % at 9.99 µM | 0.24% of 350,000 active | AID 652162; in the data active means inhibition above about 10%
# PfHsp40 yeast: rescue of PfHsp40-mediated yeast toxicity; S. cerevisiae expressing PfHsp40, growth rescue, ATP luminescence; AID 504582; growth rescue, % at 12.5 µM; 0.68% of 340,000 active; in the data active means growth rescue above about 28%, passing the limit was not always enough;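 further: yeast W303a lacking pdr1 and pdr3 grown in galactose medium; growth measured after three days at 30 °C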
# ugtP null kill: kills S. aureus RN4220 lacking UgtP; 0.54% of 330,000 active; S. aureus RN4220 ugtP deletion, OD600 growth, 16 h; growth inhibition, % (no concentration beside the values); AID 1259309; in the data active means growth inhibition above about 68%;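 further: plate controls were untreated wells for no effect and antibiotic for full effect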
# RN4220 kill: kills Staphylococcus aureus RN4220; S. aureus RN4220 growth, OD600, 16 h; inhibition, % (concentration not given with the values); 0.33% of 330,000 active; in the data active means inhibition above about 85%;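 further: plate controls were untreated cells for no effect and reference antibiotic for full effect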
# The depositor's hits bear a star; ? = inconclusive; / = not tested or not shown; ! = a repeat was not active.
SMILES,MazEF act,Mtb hypoxia inh,TcdB inh,PfHsp40 yeast,ugtP null kill,RN4220 kill
CC(C)NC(=O)Nc1cccc2c1O[C@H](CN(C)Cc1ccncc1)[C@H](C)CN([C@H](C)CO)C2=O,/,/,0,/,/,/
O=C(CSCc1ccc(Cl)cc1)Nc1ccccc1O,-13,65*,2,-1,-5,2
COc1cc(C=Nn2cnnc2)ccc1OCc1ccc(C)cc1,/,7,/,/,-19,2
CCSc1nnc(NC(=O)c2ccco2)s1,3,/,/,0,1,-2
Cc1nn(C)c(C(=O)Sc2cccc(Cl)c2)c1[N+](=O)[O-],0,5,4,-2,93*,27
CCOC(=O)Cc1cc(=O)[nH]c(N=C(N)Nc2ccc(C)cc2C)n1,/,1,/,/,-12,-1
OCC#CCSc1nnc(-c2ccccc2Br)o1,9,41*,/,0,5,11
CN(Cc1ccc(C(F)(F)F)cc1)C(=O)c1ccc(Oc2ccccc2)cc1,-4,0,2,5,14,-3
CCCCN1CCC2C=CCC(C(=O)NCCc3ccccc3)C2C1=O (configuration not stated),/,2,/,/,-5,-3
c1ccc(CSc2ccc(-c3ccccn3)nn2)cc1,-2,13,0,112*,1,9
NC1=NC[C@H](Cc2ccc(O)cc2)N1CCc1cc(C(F)(F)F)cc(C(F)(F)F)c1,24,/,11*,0,/,/
O=C(Cn1cnc2ccccc2c1=O)c1cccs1,-11,3,/,41*,-7,5
COc1ccc(N2CCn3c2nc2c3c(=O)n(CCCc3ccccc3)c(=O)n2C)c(OC)c1,814*,-6,/,3,-12,2
COc1ccccc1C(NC(C)=O)c1cc(Cl)c2cccnc2c1O (configuration not stated),10,15,0,-1,-13,3
CCCCCCCCCCCCCCCCCCNc1ccn(C2OC(COP(=O)(O)OCC3OC(n4cc(F)c(=O)[nH]c4=O)CC3O)C(O)C2O)c(=O)n1 (configuration not stated),-21,/,1,42*,/,/
COc1ccc(C=NNc2nc(Nc3ccccc3)nc(N3CCCCC3)n2)cc1OC,/,2,/,/,-13,11
Cc1ccccc1NC(=O)CSC(N)=O,0,/,/,1,7,-3
O=C(NN=Cc1cccc(NC(=O)c2ccc(Cl)cc2)c1)c1cccc(O)c1,/,10,/,/,10,3
COCCCn1c(=O)/c(=C/c2ccccc2OC(F)F)s/c1=C(\C#N)C(=O)NCCOC,72*,6,1,6,1,2
CCc1nnc(NS(=O)(=O)c2ccc(NC(=S)NC(=O)c3ccc(Br)cc3)cc2)s1,0,16,0,-2,86*,29
CN1C(=O)c2cc(NC(=O)Nc3cccc(Cl)c3)ccc2OC[C@@H]2O[C@@H](CC(=O)NCCc3ccncc3)CC[C@@H]21,/,/,1,/,/,/
O=C(C1CC1)N1CC2(C1)[C@H](c1ccccc1)[C@@H](CO)N2C(=O)CC1CC1,/,/,1,/,/,/
O=c1c2ccccc2nc(-c2ccc([N+](=O)[O-])cc2)n1-c1ccccc1,-5,9,1,-1,6,1
O=C(CNc1n[nH]c(=O)[nH]c1=O)NN=CC1CC=CCC1 (configuration not stated),/,5,/,/,-4,4
CCCNC(=O)N1CC[C@@H]2[C@@H](CO)N(C)c3ccc(-c4ccc(F)cc4)cc3[C@@H]21,/,/,12*,/,/,/
SMILES,MazEF act,Mtb hypoxia inh,TcdB inh,PfHsp40 yeast,ugtP null kill,RN4220 kill
CN(c1ccccc1)S(=O)(=O)c1ccc(NC(=O)c2ccc(-c3ccccc3)cc2)cc1,-1,-4,-1,0,-20,8
Cc1cc(C=C2SC(=S)NC2=O)c(C)[nH]1,/,14,/,/,0,13
CC(=O)N1CCN(c2cc3c(cc2F)c(=O)c(C(=O)O)cn3C2CC2)CC1,8,/,1,1,99*,98*
COc1ccc(C#Cc2cnc3c(c2)C(=O)N([C@H](C)CO)C[C@H](C)[C@H](CN(C)C)O3)cc1,/,/,2,/,/,/
CCN(CC)c1nc(-c2ccccn2)nc(-c2ccccc2)c1C#N,12,1,0,71*,-6,1
N#Cc1c(Nc2ccccc2)[n+]([O-])c2ccc(Cl)cc2[n+]1[O-],-25,/,1,69*,/,/
CC(Sc1nc2ccccc2n1C)C(=O)Nc1ccc(N2CCOCC2)cc1 (configuration not stated),1,-5,13*,0,-11,-2
COc1ccc(NS(=O)(=O)c2ccc(C)cc2)c([N+](=O)[O-])c1,7,11,8,2,7,13
CCCCC1(C)OC(=O)C(=Cc2ccc(N(C)C)cc2)C(=O)O1 (configuration not stated),-273,7,/,-2,-1,1
C[C@@H]1CN([C@@H](C)CO)C(=O)Cc2cc(N(C)C)ccc2O[C@@H]1CN(C)C(=O)Nc1ccc(F)cc1,/,/,-5,/,/,/
CCOc1cc(C=NO)ccc1OCc1ccc(F)cc1,/,3,/,/,5,5
O=C(Nc1cccc([N+](=O)[O-])c1)c1ccc2ccccc2c1O,2,12,0,1,86*,86*
O=C(Nc1ccc(Cl)cc1)c1cccc(S(=O)(=O)Nc2ccccn2)c1,0,4,1,-2,-4,-7
CCCCCCCOC(=O)C[N+](C)(C)CCOC1CC2CCC1(C)C2(C)C (configuration not stated),18,26,3,?,100*,100*
Cc1cc(C)cc(NC(=O)c2ccc(Cn3nc(C)c(Cl)c3C)o2)c1,7,4,/,2,-21,-2
CCCCN(CC)S(=O)(=O)c1ccc(C(=O)Nc2nnc(-c3cccs3)o2)cc1,3,-7,/,/,95*,93*
COc1ccc(-c2nn(-c3ccccc3)cc2C=NNS(=O)(=O)c2ccccc2)cc1,/,/,/,/,-7,-1
Cc1[nH]c2ccccc2c1/C=N/NC(=S)NC(C)C,-1,/,-20,4,/,/
COc1cc(/C=N/NC(=O)Cn2nnc3ccccc32)ccc1O,6,/,12*,-3,/,/
N#Cc1nc(-c2ccccc2F)oc1NCCc1ccccc1,3,/,/,4,-5,0
N/C(=N\OC(=O)c1ccc(Cl)cc1)c1ccn[nH]1,0,7,1,34*,5,2
COc1ccc(N/C=C2\CCOC2=O)cc1,-7,-5,/,1,-3,0
CCOC(=O)c1sc(NC(=O)c2cccnc2)c(C#N)c1C,-5,1,0,-1,85*,74
CCc1oc2ccccc2c1C(=O)c1cc(Br)c(O)c(Br)c1,-3,/,-3,259*!,/,/
C=CC[C@@H](CC(=O)NCCO)C(=O)N[C@H](COC(=O)[C@@H](CC=C)Cc1ccc(F)cc1)Cc1c[nH]c2ccccc12,11,6,2,1,-13,6
O=c1c(O)cccc2cc(O)c(O)c(O)c12,281*,10,-10,627*,-1,27
C[C@@H]1CN([C@H](C)CO)C(=O)c2cccc(NC(=O)c3ccc(-c4nccs4)cc3)c2O[C@H]1CN(C)CC1CCCCC1,/,/,0,/,/,/
CN(C)c1ccc(C=c2sc3nc(-c4ccccc4)nn3c2=O)cc1,/,1,/,/,-2,-2
